# Results taken from PubChem BioAssay AID761 (NMMLSC, 2007).
# In all, about 190,000 compounds went through this assay and about 400 (0.21%) were called active. About 2% were inconclusive and are not listed. The sample holds actives, similar compounds and a random draw of the others, so the mix is not that of the screen. Values without a mark were called inactive.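 The calls were made as follows: active = percent activity GTP binding at least 20 points away from the 100% baseline, either down as inhibitor or up as activator; inconclusive = compound flagged as likely green fluorescent from well-wide comparison; inactive = the rest.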
# Molecular target: Cell division control protein 42 homolog (Homo sapiens) (UniProt P60953)
# Sequence (P60953 whole entry, looked up): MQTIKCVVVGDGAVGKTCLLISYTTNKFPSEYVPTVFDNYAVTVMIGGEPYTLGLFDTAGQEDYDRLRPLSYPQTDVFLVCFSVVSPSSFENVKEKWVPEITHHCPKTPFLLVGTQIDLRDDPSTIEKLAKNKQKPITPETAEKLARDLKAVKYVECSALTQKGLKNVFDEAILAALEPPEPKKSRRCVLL
# Test: wildtype Cdc42 fluorescent GTP binding changes, either direction – biochemical, multiplex bead flow cytometry, Bodipy-GTP, primary screen (AID 761);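 also: median bead fluorescence of bound Bodipy-FL-GTP at 100 nM; 0% = excess unlabeled GTP control and 100% = no compound control; below 100% means less GTP binding so inhibitor and above means activator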
# Details: GST-Cdc42 beads, at 10 µM, actives lie on both sides
row,Structure (SMILES),percent activity (GTP binding)
1,CC(C)C(O)C1CCN(Cc2nc(Cc3ccccc3Cl)no2)CC1 (configuration not stated),96%
2,CCN(C(=O)COC(=O)/C=C/c1nc2ccccc2s1)C1CCS(=O)(=O)C1 (configuration not stated),93%
3,CN(C)c1nnnn1-c1ccc(Cl)cc1,96%
4,O=C(CSc1ncnc2c1nnn2Cc1ccc(F)cc1)NC1CCCC1,96%
5,CCC(c1nnnn1C1CCCC1)N(Cc1cccs1)Cc1cc2cccc(C)c2[nH]c1=O (configuration not stated),103%
6,O=C(O)/C=C/c1ccc(OCCCF)cc1,101%
7,Cc1ccc(Cl)cc1NC(=O)COC(=O)CC(C)(C)C,90%
8,Cc1cccc(C(=O)OC(C)CN2CCN(C)CC2)c1 (configuration not stated),101%
9,CCCN(CCC)c1ccc(C(O)c2nnc(-c3ccccc3)o2)cc1 (configuration not stated),95%
10,Cc1cccc2cc(CN(Cc3cccs3)C(c3nnnn3C3CCCC3)C(C)C)c(=O)[nH]c12 (configuration not stated),72% (active)
11,COc1ccc(C(=O)Nc2ccc(NC(=O)C(C)C)nc2)cc1,93%
12,Cc1cccc2cc(CN(Cc3ccc4c(c3)OCO4)Cc3nnnn3C3CCCC3)c(=O)[nH]c12,94%
13,O=C(COC(=O)C1CCCCC1)Nc1ccc([N+](=O)[O-])cc1,96%
14,O=C(CSc1ccccc1)Nc1ccc(C(=O)Nc2cccc(O)c2)cc1,77% (active)
15,Cc1c(C(N)=O)sc2ncn(CCOc3ccccc3)c(=O)c12,89%
16,O=C(CC1Nc2ccccc2NC1=O)Nc1ccccc1NC(=O)CC1Nc2ccccc2NC1=O (configuration not stated),99%
17,COc1ncnc2sc3c(c12)CCCC3,103%
18,CC(=O)Nc1ccc(S(=O)(=O)Nc2ccc(-c3ccc4nnc(C)n4n3)cc2)cc1,89%
19,CSc1ncccc1C(=O)NC1CCCCCC1,96%
20,NS(=O)(=O)c1ccc(NC(=O)/C=C/c2ccccc2Cl)cc1,97%
21,Cc1ccc([N+](=O)[O-])c(OCCCNCC(C)O)c1 (configuration not stated),103%
22,O=C(Cc1ccc(F)cc1)N/N=C/c1ccc2c(c1)OCO2,97%
23,O=C(/C=C/c1ccc(Cl)cc1Cl)c1cccnc1,88%
24,Cc1cccc(NC(=O)CSc2nc3[nH]ncc3c(=O)[nH]2)c1,97%

row,Structure (SMILES),percent activity (GTP binding)
1,N/C(=N\OC(=O)c1ccc([N+](=O)[O-])cc1)c1ccccn1,96%
2,Cc1ccc(SC(CC(=O)c2ccc(C(C)(C)C)cc2)C(=O)O)cc1 (configuration not stated),77% (active)
3,COc1cccc(NC(=O)CC2C(=O)NCCN2C(=S)Nc2ccc(F)cc2)c1 (configuration not stated),97%
4,COc1ccc(NC(=O)CN2C(=O)CSC2=O)cc1,98%
5,COc1cc(/C=C/C(=O)OCC(=O)N2CCOCC2)ccc1OCC#N,97%
6,CCOC(=O)N1CCC(=NNC(N)=O)CC1,102%
7,CCOc1ccc(N(CC(=O)NCCc2ccc(OC)cc2)S(C)(=O)=O)cc1,100%
8,Cn1cnnc1Sc1ccc(S(C)(=O)=O)cc1[N+](=O)[O-],99%
9,CC(=O)NCCc1nc2cc(NC(=O)c3ccccc3)ccc2n1C,102%
10,CC(=O)NC1C(OCc2ccccc2)OC(COC(C)=O)C(OC(C)=O)C1OC(C)=O (configuration not stated),104%
11,Cc1ccc(C(=O)OC(C)CN2CCOCC2)cc1 (configuration not stated),99%
12,O=C(/C=C/c1ccc(Cl)cc1)Nc1ccc(S(=O)(=O)Nc2ncccn2)cc1,98%
13,COC(=O)C(C)N=Cc1ccccc1 (configuration not stated),97%
14,O=C(/C=C\c1cn(-c2ccccc2)nc1-c1cccs1)N1CCOCC1,100%
15,O=C(O)Cc1sc(-c2ccccc2)nc1-c1cccs1,92%
16,C/C(Cn1nnc2ccccc21)=N\OC(=O)c1cc(F)c(F)cc1Cl,89%
17,O=C(c1cccc([N+](=O)[O-])c1)N1CCN(C(=O)c2ccco2)CC1,94%
18,C=CCc1ccc(OCC(O)CN2CCN(Cc3ccccc3)CC2)c(OC)c1 (configuration not stated),94%
19,CCOC(=O)N1CCN(CC(=O)Nc2ccc(F)cc2)CC1,96%
20,Cc1ccc(N2C(=O)C3CC3C2=O)cc1 (configuration not stated),98%
21,Cc1ccc(Nc2c(F)c(F)c(F)c(F)c2C(=O)O)c(C)c1,134% [activator] (active)
22,Cc1ccccc1CC1(CO)CCCN(C(=O)c2cc(-c3ccccc3)no2)C1 (configuration not stated),98%
23,Cc1cc(C)cc(NC(=O)CSc2ccccc2)c1,91%
24,CC(=O)N1CCc2cc(Br)cc(S(=O)(=O)CCC(=O)Nc3c(C)n(C)n(-c4ccccc4)c3=O)c21,100%

row,Structure (SMILES),percent activity (GTP binding)
1,Cc1ccc(NC(=S)NC(=O)c2ccc(-c3ccccc3)cc2)c(C)c1,99%
2,NS(=O)(=O)c1ccc(CCNC(=O)c2ccc(Cl)cc2[N+](=O)[O-])cc1,92%
3,Cc1nc(S(=O)(=O)c2ccc(Br)cc2)nc2c1CCC2,94%
4,O=C(NNc1cc(Cl)ccc1Cl)c1cccnc1Cl,97%
5,COc1ccc(CCNC(=O)C(=O)NCc2ccccc2C)cc1OC,100%
6,CC1(C)CC(=O)CC2(C1)NCC(c1ccccc1Cl)c1c2[nH]c2ccccc12 (configuration not stated),96%
7,NC(=O)COc1ccc(NC(=O)c2ccccc2-c2ccccc2)cc1,92%
8,O=C(C1CCCO1)N1CCN(C(=S)NC2CC2)CC1 (configuration not stated),98%
9,Nc1nc(SCC(=O)N2CCN(S(=O)(=O)c3ccc(Cl)cc3)CC2)n[nH]1,100%
10,O=C(CCN1CCN(C/C=C/c2ccccc2)CC1)Nc1cccc(F)c1,98%
11,CN(CCOc1ccccc1)Cc1nc2cc(Cl)ccc2c(=O)[nH]1,93%
12,Nc1ccc(-c2sc(N)nc2-c2ccccc2)cc1,97%
13,CCC(C)NCC(=O)Nc1ccc([N+](=O)[O-])cc1C(=O)Nc1ccccc1F (configuration not stated),98%
14,CCCSc1nc2[nH]ncc2c(=O)[nH]1,100%
15,CCC1CCCCN1C(=O)CSc1nc2c(c(=O)n(C)c(=O)n2C)n1C (configuration not stated),98%
16,O=C(Cc1cccs1)Nc1nnc(C2CC2)s1,99%
17,Cc1nccc(-c2ccc(-n3c(C)ccc3C)cc2)n1,93%
18,COC(=O)c1c(NC(=O)CCCC(=O)O)sc2c1CCCCC2,97%
19,CCN1CC(CN(C)Cc2nc(-c3ccc(Cl)cc3)no2)CC1=O (configuration not stated),101%
20,O=C(Cn1cnc([N+](=O)[O-])n1)NCCc1ccccc1,97%
21,CCOC(=O)C(NC(C)=O)C(=O)Nc1ccc(OC)cc1 (configuration not stated),93%
22,O=C(CSc1ccccc1)Nc1ccc(NC(=O)c2ccco2)cc1,100%
23,Cc1ccc(C)c(-n2nnnc2SCC(=O)c2c(N)n(C)c(=O)n(C)c2=O)c1,93%
24,CCn1c(-c2cccnc2Cl)nc2cc(C)c(C)cc21,99%

row,Structure (SMILES),percent activity (GTP binding)
1,CCNC(=O)COc1cc(C)c(Br)c(C)c1,105%
2,Cc1ccc2c(c1)C1CN(C)CCC1N2C(=S)Nc1ccc(Cl)cc1Cl (configuration not stated),97%
3,CCCC(C)C(=O)NCc1ccncc1 (configuration not stated),98%
4,Cc1cc2c(c(=O)n1Cc1ccco1)C(c1ccccc1)C(C#N)=C(N)O2 (configuration not stated),103%
5,C=CCN(CC=C)S(=O)(=O)c1ccc(C(=O)Nc2nc3c(s2)CCc2ccccc2-3)cc1,138% [activator] (active)
6,CCCCN(C(=O)COc1ccc(NC(C)=O)cc1)C1CCS(=O)(=O)C1 (configuration not stated),96%
7,O=C(NCC1CCN(Cc2ccccc2Cl)CC1)Nc1cccc(Cl)c1,106%
8,CCOC(=O)c1ccc(NC2Nc3cc(C)nn3S2)cc1 (configuration not stated),95%
9,Cc1nc2nc[nH]n2c(=O)c1C/C=C/c1ccccc1,89%
10,CC(=O)c1ccccc1NC(=O)CC1(CC(=O)O)CCCCC1,95%
11,O=S(=O)(NC1CC1)c1ccc2c3c(cccc13)CC2,93%
12,CCOC(=O)c1ccc(Nc2cc(C)nc3nc(C)nn23)cc1,99%
13,C=CCO/N=C/C1=C(O)C(C(=O)OC)C(C)(C)CC1=O (configuration not stated),108%
14,COc1ccc(C)cc1NC(=O)CSc1nnc(CC(=O)Nc2ccccc2F)n1C,101%
15,Cc1cccc(C(=O)NNC(=O)c2cccc([N+](=O)[O-])c2)c1,105%
16,CCn1nc(C)c(CN2CCN(Cc3ccc(OC)c(C)c3C)C(CCO)C2)c1C (configuration not stated),97%
17,O=C(O)/C=C/c1cn(-c2ccccc2)nc1-c1cccs1,93%
18,Cc1ccc(/C([O-])=C(/C(=S)NCc2ccco2)[n+]2ccccc2)cc1[N+](=O)[O-],95%
19,CCCn1nc(Oc2nc(NC(C)C)nc(N(C)C)n2)ccc1=O,97%
20,Cc1ccc(CN2CCN(Cc3ccc4ncccc4c3)CC2CCO)cc1 (configuration not stated),94%
21,OCCC1CN(Cc2cccn2-c2nccs2)CCN1CCc1ccccc1 (configuration not stated),95%
22,COc1cc(/C=N/Nc2ccc(C)cc2)cc(Br)c1O,100%
23,O=C1Nc2cc(Cl)c(Cl)cc2N(O)N1c1ccccc1Cl,92%
24,COc1cccc(-n2nc(C(=O)N3CCN(Cc4ccccc4)CC3)c3ccccc3c2=O)c1,96%

row,Structure (SMILES),percent activity (GTP binding)
1,OCCC1CN(Cc2ccccc2-c2ccco2)CCN1Cc1ccsc1 (configuration not stated),92%
2,C=CCn1c(-c2sc(-c3ccccc3)nc2C)n[nH]c1=S,90%
3,COc1ccccc1C(=O)CSc1cccc[n+]1[O-],94%
4,CC(=O)Nc1ccc(NC(=O)CSc2nnc(COc3ccccc3C)n2CC2CCCO2)cc1 (configuration not stated),99%
5,C=CCC1(CC=C)CCCN1C(=O)CC1C(=O)NCCN1Cc1ccccc1OC (configuration not stated),99%
6,Cc1cc(N/N=C/c2ccccc2F)c2ccccc2n1,96%
7,Cc1ccc(S(=O)(=O)NC(C(=O)N2CCOCCOCCOCCOCC2)c2ccccc2)cc1 (configuration not stated),100%
8,C=CCN(CC=C)S(=O)(=O)c1ccc(C(=O)Nc2sc3c(c2C(N)=O)CCCCC3)cc1,104%
9,COc1ccc(NC(=O)CSc2nnc(-c3ccccc3F)n2C2CC2)cc1S(N)(=O)=O,97%
10,COc1ccccc1N1CCN(C(=O)c2ccc(Cl)c(S(=O)(=O)N3CCCC3)c2)CC1,100%
11,CC(C)(C)c1ccc(/C=C2\SC(=O)N=C2N)cc1,96%
12,CC(C)(C)c1ccc(C(=O)CSc2ncn[nH]2)cc1,103%
13,CCCCCCCNc1nc(Cl)nc(NCCO)n1,92%
14,CC(C)NC(=S)NN=C1CCCCCCCCCCC1,93%
15,Cc1ccc(CSc2nc3[nH]ncc3c(=O)[nH]2)cc1,76% (active)
16,COc1ccc(C(=O)C2CCCN(C(=O)c3cc4nc(C)cc(C)n4n3)C2)cc1F (configuration not stated),99%
17,O=C(/C=C/c1ccc(Cl)c([N+](=O)[O-])c1)c1cccnc1,79% (active)
18,O=C(CN1CCC(O)(c2ccccc2)CC1)Nc1ccc2c(c1)OCCO2,97%
19,COc1c(F)c(F)c(C(=O)O)c(Nc2ccccc2C)c1F,100%
20,CCOc1cc(N2CCOCC2)c(OCC)cc1NC(=O)c1ccc(C)s1,94%
21,CC(/C=N/NC(=O)c1ccncc1)=C\c1ccco1,99%
